# Screening data from PubChem.
# Only some compounds are listed: those with a hit (about 2.4% of all), similar ones and a draw of the others.
# Pol beta inh – inhibitors of human DNA polymerase beta; Potency, µM (doses to about 114 µM), for the others: at the top dose activity change, negative = inhibition, actives largely listed as inhibitors; P06746; Pol beta primer extension/strand displacement, fluorescence kinetic; AID 485314; 340,000 compounds, 1.3% hits; also: % is scaled to controls: 0 for no effect and ±100 for the full control effect
#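 Reaction started by 50 nM substrate onto compound-treated Pol beta (10 nM, 15 min preincubation, room temperature); plates read at 0 min and 10 min. Normalized concentration-effect data fitted by four-parameter Hill equation.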
# TDP1 inh – blocks human tyrosyl-DNA phosphodiesterase 1. 350,000 compounds, 0.28% hits. AID 485290. recombinant TDP1, AlphaScreen DNA substrate cleavage. Potency, µM (titrated, usually from 130 µM), for the others: at the top dose activity change, negative = inhibition, actives largely listed as inhibitors. Q9NUW8; also: % is scaled to controls: 0 for no effect and ±100 for the full control effect; nearly all actives have a fitted effect of over 40% in size
#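 Recombinant E. coli-expressed Tdp1 (1 nM) preincubated with compound 15 min at RT, then 5'-biotin/3'-phosphotyrosine-FITC DNA substrate (15 nM) added for 5 min. AlphaScreen beads (10 ug/ml) added, 10 min RT; tyrosine-FITC cleavage read as signal loss.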
# Pol iota inh – inhibitors of human DNA polymerase iota | Pol iota fluorescent replication assay, 10 min | Potency, µM (doses to about 115 µM), for inactives: at the top dose activity, negative = inhibition, hits mostly inhibitors | 390,000 compounds, 1% hits | AID 588590
# Target sequence (Q9UNA4 whole entry, looked up): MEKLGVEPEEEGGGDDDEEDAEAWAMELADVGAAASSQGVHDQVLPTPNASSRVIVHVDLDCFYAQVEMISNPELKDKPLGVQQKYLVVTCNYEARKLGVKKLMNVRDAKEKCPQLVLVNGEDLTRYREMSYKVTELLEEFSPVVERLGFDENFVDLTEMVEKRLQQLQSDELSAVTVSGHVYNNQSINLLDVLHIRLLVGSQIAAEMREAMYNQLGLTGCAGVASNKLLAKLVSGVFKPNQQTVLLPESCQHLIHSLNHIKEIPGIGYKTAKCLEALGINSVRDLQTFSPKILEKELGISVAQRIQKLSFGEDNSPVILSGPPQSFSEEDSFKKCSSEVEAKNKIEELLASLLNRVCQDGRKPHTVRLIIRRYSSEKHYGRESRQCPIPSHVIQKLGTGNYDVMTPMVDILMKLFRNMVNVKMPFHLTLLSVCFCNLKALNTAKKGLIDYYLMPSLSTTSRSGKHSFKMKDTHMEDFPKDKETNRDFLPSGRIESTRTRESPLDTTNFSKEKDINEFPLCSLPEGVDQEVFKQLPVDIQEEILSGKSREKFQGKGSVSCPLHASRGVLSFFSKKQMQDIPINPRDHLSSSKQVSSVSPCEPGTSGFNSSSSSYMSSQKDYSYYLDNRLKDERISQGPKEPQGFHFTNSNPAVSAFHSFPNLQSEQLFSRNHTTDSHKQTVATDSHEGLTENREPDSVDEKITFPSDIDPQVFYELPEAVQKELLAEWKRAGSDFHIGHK
#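 Pol iota at 10 nM preincubated 15 min with compounds at room temperature; reaction started with fluorescent substrate, 50 nM final. Fluorescence read kinetically at 0 and 10 min; buffer-only wells as negative control.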
# Pol kappa inh – inhibitors of human DNA polymerase kappa; Q9UBT6; 400,000 compounds, 0.53% hits; AID 588579; Potency, µM (series often up to 107 µM), for inactives: at the top dose activity, negative = inhibition, most hits filed as inhibitors; purified Pol kappa, fluorescent DNA synthesis assay, 10 min; also: % is scaled to controls: 0 for no effect and ±100 for the full control effect
#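 Fluorescent qHTS in 1536-well format: enzyme (10 nM) and compound sat 15 min at room temperature before 50 nM substrate (final) was added. Signal taken at 0 and 10 min; no-enzyme buffer wells were negative controls.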
# Pol eta inh – blocks human DNA polymerase eta activity. Q9Y253. recombinant Pol eta, fluorescent DNA replication assay. 390,000 compounds, 1.2% hits. Potency, µM (titrated, usually from 114 µM), for inactives: at the top dose activity change, negative = inhibition, most hits filed as inhibitors; also: % is scaled to controls: 0 for no effect and ±100 for the full control effect
#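 Pol eta (10 nM) was preincubated with compounds for 15 min at room temperature, after which fluorescent replication substrate (50 nM final) was added to start the reaction. Fluorescence was read kinetically at 0 and 10 min.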
# Starred values were filed as active, the others as inactive; ? = inconclusive; . = not tested or not shown; ! = not confirmed by another sample; [ ] = dose if it differs, or a comment. Calls follow the shape of the dose curve; as a rule, active = well fitted curve in the direction sought with a large enough effect; inconclusive = small, poorly fitted or top-dose-only effect, or another doubt; inactive = no such curve, though single readings can be large; an effect the other way counts as inactive or inconclusive. Potency is read from the fitted curve at half-maximal effect.
SMILES,Pol beta inh,TDP1 inh,Pol iota inh,Pol kappa inh,Pol eta inh
CCc1noc(-c2ccc(N3CCC(C)CC3)c([N+](=O)[O-])c2)n1,-2%,6%,-6%,-16%,-6%
O=C(N/N=C/C=C/c1ccco1)/C(=C/c1ccccc1)NC(=O)c1ccccc1,2%,3%,13µM*,?,79µM*
O=C(O)c1cccc(CN2C(=O)S/C(=C/c3cccc([N+](=O)[O-])c3)C2=O)c1,-9%,0%,?,-4%,79µM*
COc1cc(CN2c3ccc(Br)cc3C(=O)CS2(=O)=O)cc(OC)c1,.,.,1%,-18%,.
Cc1nc2c(cc1C(=O)N/N=C/c1ccc(O)c(O)c1)c(=O)n(C)c(=O)n2C,45µM*,0%,?,-26%,?
O=C(CCCOc1ccccc1)N1CCN(c2ccc(F)cc2)CC1,100µM*,0%,12%,-10%,-4%
COc1cc(CNC(=O)c2cnc(C)cn2)cc(OC)c1,21%,.,149%,-15%,11%
Cc1ncsc1CCOC(=O)c1ccc(N2CCOCC2)c([N+](=O)[O-])c1,-12%,5%,13%,9%,3%
Cc1cc(C)c2c(n1)nn1c(C)c(CCC(=O)NCc3ccc(Cl)cc3)c(C)nc21,16%,3%,-14%,3%,-6%
Cc1ccc(C)c(N(CC(=O)NCCSCc2ccco2)S(C)(=O)=O)c1,28µM*,2%,?,79µM*,22µM*
CCOC(=O)N1CCc2c(sc3c2c(=O)n(Cc2ccccc2)c(=O)n3CC(=O)Nc2ccccc2F)C1,27%,4%,14%,-12%,-14%
CCc1ccc(S(=O)(=O)/N=C2/C=C(Sc3ncn[nH]3)C(=O)c3ccccc32)cc1,-25%,9%,1.1µM*,-28%,6.3µM*
Brc1cccc[n+]1CCCC[n+]1ccccc1Br,.,.,?,-6%,.
O=C(COC(=O)c1ccc([N+](=O)[O-])s1)c1ccc[nH]1,.,-10%,89µM*,-29%,20µM*
CC(C)(C)NC(=O)c1cc(F)c(F)cc1Cl,89µM*,6%,8%,0%,-5%
O=C(Nc1ccc(Br)cn1)c1coc(=O)c(Br)c1,?,.,40µM*,?,45µM*
Cc1cc(C)cc(N2Cc3ccccc3C2)c1,18%,3%,24%,2%,-18%
O=C(Nc1cccc(Cl)c1Cl)c1cc(S(=O)(=O)N2CCCCC2)ccc1F,19%,-5%,-4%,-7%[60.1 µM],2%
O=C(CSc1ccsc1[N+](=O)[O-])NCc1ccccc1,?,-8%,?,-25%,79µM*
CCc1ccc(-n2c(N3CCN(c4cccc(Cl)c4)CC3)nc3ccccc3c2=O)cc1,2%,2%,13%,7%,-17%
COc1ccc(CN2CCN(C(=O)CCC(=O)c3ccc(C)s3)CC2)cc1OC,.,2%,89µM*,-33%,25µM*
C[n+]1ccc(/C=C/c2ccc(C=S)cc2)c2ccccc21,.,.,89µM*,-23%,.
COc1ccc(NC(=O)COc2ccc(/C=C/c3cc[n+](C)cc3)cc2OC)cc1,?,.,?,-17%,-10%
O=C(Nc1nnc(Cc2ccccc2)s1)C1CCN(C(=O)c2cccs2)CC1,.,.,26%,-16%,.
O=C(N/N=C/c1cc(Br)ccc1O)c1ccncc1,32%,10%,2%,6%,-20%
SMILES,Pol beta inh,TDP1 inh,Pol iota inh,Pol kappa inh,Pol eta inh
Cc1ccc(-c2csc3ncnc(SCc4ccc(C(=O)O)cc4)c23)cc1,?,5%,-24%,7%,79µM*
CC12C=C(/C=C/C=C/c3ccco3)C(C)(C1)C(/C=C/c1ccco1)CC2=O (centres undefined),.,2µM*,.,.,.
CCN(Cc1ccccc1)c1ccc(/C=C/c2nccc3ccccc23)cc1,.,.,4%,-5%,.
O=C(CSc1nc(O)cc(=O)n1-c1ccccc1)Nc1nc2ccccc2s1,?,.,11µM*,?,-7%
O=C1c2ccccc2-c2onc3c(Oc4ccccc4)cc(O)c1c23,35µM*,11%,.,.,.
OCCNc1c2ccccc2nc2c(F)c(F)c(F)c(F)c12,34%,-2%,115%,-6%,-9%
O=C(c1cccc(S(=O)(=O)NCc2ccccc2)c1)N1CCN(c2ccccc2Cl)CC1,.,.,89µM*,-8%,-17%
C#CCOCCOCCOCCNc1nc(N2CCN(C(=O)CCCCCCCCCCNC(=O)[C@H](CCCCN)n3cc(C)nn3)CC2)nc(N2CCN(C(=O)CCCCCCCCCCNC(=O)[C@@H]([C@H](C)O)n3cc(C)nn3)CC2)n1,.,3%,?,-7%,-21%
O=C(COc1ccc(Cl)cc1)NCc1n[nH]c(=O)c2ccccc12,.,56µM*,48%,-17%,6%
O=C(COc1ccc2ccccc2c1)NNC(=O)C(=O)Nc1ccccc1,40µM*,.,?,-17%,-10%
O=c1[nH]c2ccccc2c2nc(-c3cccc(S(=O)(=O)N4CCCC4)c3)nn12,0%,.,31%,11%,-7%
NNC(=O)C(C(=O)OCc1ccccc1)c1ccccc1 (centres undefined),.,1%,.,.,.
O=C(O)c1cc(N/N=C/c2ccc(N3CCOCC3)s2)ccc1Cl,32µM*,?,13µM*,28µM*,11µM*
CCOc1ccc(CCNC(=O)c2cnc3sc(N4CCOCC4)nn3c2=O)cc1,-11%,3%,14%,-18%,9%
Cc1cc(-c2csc(N)n2)c(C)n1Cc1ccco1,-1%,10%,?,10µM*,1%
CC(C)Oc1ccc(CNC(=O)CN2C(=O)CCn3nc(-c4cn(C)c5ccccc45)cc32)cc1,-2%,7%,-21%,-13%[60.1 µM],-27%
O=C(N/N=C/c1cccc(OC2CSC2)c1)c1ccccc1O,45µM*,.,?,-31%,?
O=C(CSc1nc(-c2ccccc2)no1)N1CCN(c2ccccc2F)CC1,1%,3%,89µM*,-9%,-12%
O=C(Nc1ccc(N2CCN(c3ccc(O)cc3)CC2)cc1)Oc1ccccc1,28%,1%,5%,-8%,-6%
Cc1ccc(-c2nnc3ccc(SCC(=O)NCc4ccco4)nn23)cc1,?,-8%,-14%[58.9 µM],-30%,5%
O=C(O)C1C2C=CC(C2)C1C(=O)NCc1cccs1 (centres undefined),?,45µM*,47%,0%,-13%
COc1ccccc1C(=O)NNC(=O)C1CC=CCC1 (centres undefined),23%,35µM*,20%,-11%,4%
COc1ccc(C(CC(=O)Nc2cc(OC)c(OC)c(OC)c2)N2Cc3ccccc3C2=O)cc1 (centres undefined),-1%,8%,-8%,-26%,-1%
COc1cc(C2NC(=O)NC(c3ccccc3)=C2C(C)=O)cc(Cl)c1OCC(=O)O (centres undefined),1%,11%,37%,-20%,28µM*
COc1ccc(C(=O)N=c2nc(-c3ccccc3)n(-c3ccccc3)s2)cc1,.,.,11%,-2%,.
CC1=C([N+](=O)[O-])C(c2ccc(O)c(O)c2)NC(=O)N1 (centres undefined),8%,.,79µM*,-33%,-8%
CSCC[C@H](NC(=O)[C@H](Cc1ccccc1)NC(=O)[C@H](Cc1cnc[nH]1)NC(=O)CNC(=O)[C@@H](NC(=O)[C@H](C)NC(=O)[C@H](Cc1c[nH]c2ccccc12)NC(=O)[C@H](CC(C)C)NC(=O)[C@H](CC(N)=O)NC(=O)CN)[C@@H](C)O)C(N)=O,.,28%,.,16%[60.1 µM],.
Cc1ccc(C(=O)c2cn(Cc3ccc(F)cc3)c3nc(C)ccc3c2=O)cc1,1%,-3%,79µM*,-16%,-9%
